Design in all cases: scale not given: direction of the effect not stated beside the values
Assay [1] has as its target Protein translocase subunit SecA (Escherichia coli (strain K12)) (UniProt P10408). Put plainly: Assay to Identify E. coli SecA ATPase Inhibitors. Format: functional. The note with it: 30 µM.
In assay [2] the target is T1, Ubiquitin-activating enzyme e1, putative (Leishmania donovani (strain BPK282A1)) (UniProt E9BSI1).
T1 sequence (whole entry): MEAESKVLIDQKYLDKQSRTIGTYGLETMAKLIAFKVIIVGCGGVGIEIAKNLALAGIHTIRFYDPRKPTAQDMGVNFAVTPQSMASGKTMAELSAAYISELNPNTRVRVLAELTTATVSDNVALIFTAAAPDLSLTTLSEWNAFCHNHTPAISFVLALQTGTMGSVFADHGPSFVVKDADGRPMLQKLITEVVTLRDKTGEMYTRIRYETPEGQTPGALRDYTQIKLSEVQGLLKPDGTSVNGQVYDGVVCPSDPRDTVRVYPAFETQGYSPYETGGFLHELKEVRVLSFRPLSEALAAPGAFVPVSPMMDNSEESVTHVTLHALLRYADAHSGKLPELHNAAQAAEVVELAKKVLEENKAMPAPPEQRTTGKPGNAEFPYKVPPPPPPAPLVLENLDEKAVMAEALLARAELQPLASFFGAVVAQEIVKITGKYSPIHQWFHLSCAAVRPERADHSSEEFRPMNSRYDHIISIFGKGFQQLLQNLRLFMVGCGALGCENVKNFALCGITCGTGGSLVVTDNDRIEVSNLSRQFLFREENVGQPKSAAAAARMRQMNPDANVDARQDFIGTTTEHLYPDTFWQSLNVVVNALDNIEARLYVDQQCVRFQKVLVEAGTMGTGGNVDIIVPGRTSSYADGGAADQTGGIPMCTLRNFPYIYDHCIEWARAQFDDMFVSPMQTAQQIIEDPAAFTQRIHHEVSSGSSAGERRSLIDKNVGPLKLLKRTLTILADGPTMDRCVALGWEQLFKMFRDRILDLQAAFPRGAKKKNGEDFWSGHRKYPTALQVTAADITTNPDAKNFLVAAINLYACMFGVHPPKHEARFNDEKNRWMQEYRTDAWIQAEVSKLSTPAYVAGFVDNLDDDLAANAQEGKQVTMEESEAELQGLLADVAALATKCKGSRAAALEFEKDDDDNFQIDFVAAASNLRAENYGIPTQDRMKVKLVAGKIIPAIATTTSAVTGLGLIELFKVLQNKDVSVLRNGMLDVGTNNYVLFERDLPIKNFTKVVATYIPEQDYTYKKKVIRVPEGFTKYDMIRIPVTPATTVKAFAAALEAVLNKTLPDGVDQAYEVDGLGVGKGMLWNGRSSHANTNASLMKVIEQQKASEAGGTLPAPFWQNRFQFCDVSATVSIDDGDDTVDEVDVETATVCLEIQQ
Put plainly: Leishmania donovani Ubiquitin Activating Enzyme (LdE1). In kind it is functional. The settings on record: 30 µM.

Assay [3] addresses AMP-activated protein kinase, AMPK (Homo sapiens) (UniProt P54646+O43741+P54619+Q9UGJ0+Q9Y478+Q13131+Q9UGI9). Put plainly: AMP-dependent Kinase enzyme assay. An in vitro enzyme assay that detects ADP turnover that is directly proportional to AMPK activity. This uses naive AMPK that is activated during the assay with MK-8722. In kind it is functional. The note with it: 30 µM.
The target in assay [4] is Sialic acid-binding Ig-like lectin 9 (Homo sapiens) (UniProt Q9Y336). Description: Hs-Siglec9 ALPHAscreen SOP 20170721. The note with it: 10 µM. For orientation: In Alpha technology, singlet oxygen from a donor bead excites a nearby acceptor bead.
The subject of another assay is Trypanosoma cruzi. Description: Trypanosoma cruzi phosphomannomutase and mannose-1-phosphate guanylyltransferase assay. Format: functional. The settings on record: 10 µM.
The target of assay [5] is T2, Arginase-2, mitochondrial (Homo sapiens) (UniProt P78540).
T2 sequence (whole entry): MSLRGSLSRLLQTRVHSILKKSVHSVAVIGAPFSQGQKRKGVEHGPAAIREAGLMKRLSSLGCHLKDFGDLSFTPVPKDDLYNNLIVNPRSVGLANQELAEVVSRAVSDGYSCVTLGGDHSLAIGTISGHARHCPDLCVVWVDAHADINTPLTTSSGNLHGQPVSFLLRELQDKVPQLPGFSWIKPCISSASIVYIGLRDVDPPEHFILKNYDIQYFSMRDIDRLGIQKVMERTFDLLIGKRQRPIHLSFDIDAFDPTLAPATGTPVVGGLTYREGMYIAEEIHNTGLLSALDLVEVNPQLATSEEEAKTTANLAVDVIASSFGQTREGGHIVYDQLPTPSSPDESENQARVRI
Description: in vitro enzyme assay to detect the production of urea directly proportional to the activity of Arginase II. Also: in the data most compounds retested in dose-response had high values. In kind it is functional. The note with it: 33.3 µM.

For assay [6], the target named is T3, Proteasome subunit beta (Trypanosoma cruzi) (UniProt O96673).
T3 sequence (whole entry): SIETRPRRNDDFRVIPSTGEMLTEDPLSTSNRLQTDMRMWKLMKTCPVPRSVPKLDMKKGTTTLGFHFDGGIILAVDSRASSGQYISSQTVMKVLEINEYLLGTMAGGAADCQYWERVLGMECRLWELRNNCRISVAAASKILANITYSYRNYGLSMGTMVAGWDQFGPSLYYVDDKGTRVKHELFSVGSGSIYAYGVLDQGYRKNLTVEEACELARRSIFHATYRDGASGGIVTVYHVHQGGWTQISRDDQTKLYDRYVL
Put plainly: Trypanosoma cruzi proteasome chymotrypsin-like activity (TcProtChymo) assay. Also: in the data most compounds retested in dose-response had high values. In kind it is functional. The settings on record: 9.37 µM.

The species named for a further assay is Homo sapiens. Put plainly: To identify inhibition of the IFN signalling (Jak-Stat) pathway via expression of an eGFP reporter gene under the control of an IFN-stimulated response element (ISRE) containing MxA promoter. Format: functional. The settings on record: 30 µM. (In general: A reporter such as luciferase makes a cellular process visible.)
Assay [7] has as its target T4, Tyrosyl-tRNA synthetase, putative (Trypanosoma cruzi (strain CL Brener)) (UniProt Q4DSP6).
T4 sequence (whole entry): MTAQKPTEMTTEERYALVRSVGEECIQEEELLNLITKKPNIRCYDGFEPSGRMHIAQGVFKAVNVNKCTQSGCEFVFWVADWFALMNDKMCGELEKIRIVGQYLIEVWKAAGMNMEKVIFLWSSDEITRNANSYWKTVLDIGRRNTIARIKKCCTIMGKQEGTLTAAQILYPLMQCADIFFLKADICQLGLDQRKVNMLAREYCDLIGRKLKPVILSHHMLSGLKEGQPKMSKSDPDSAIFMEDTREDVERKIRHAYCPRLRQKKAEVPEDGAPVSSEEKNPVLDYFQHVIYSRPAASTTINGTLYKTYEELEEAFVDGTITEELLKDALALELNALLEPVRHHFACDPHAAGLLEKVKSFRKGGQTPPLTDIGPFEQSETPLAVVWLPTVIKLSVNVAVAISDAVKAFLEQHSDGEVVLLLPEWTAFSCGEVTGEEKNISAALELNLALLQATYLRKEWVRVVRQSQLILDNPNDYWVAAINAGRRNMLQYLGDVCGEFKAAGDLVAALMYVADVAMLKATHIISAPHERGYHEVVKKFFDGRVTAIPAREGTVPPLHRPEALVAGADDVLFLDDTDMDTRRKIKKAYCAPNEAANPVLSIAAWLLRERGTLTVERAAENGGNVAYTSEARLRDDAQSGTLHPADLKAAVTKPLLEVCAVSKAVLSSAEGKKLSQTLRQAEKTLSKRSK
Put plainly: Trypanosoma cruzi tyrosyl tRNA synthetase (TcYRS) _High Tyrosine SOP. Also: in the data most compounds retested in dose-response had high values. Format: functional. The settings on record: 30 µM.

The target in assay [8] is T4, Tyrosyl-tRNA synthetase, putative (Trypanosoma cruzi (strain CL Brener)). Description: Trypanosoma cruzi tyrosyl tRNA synthetase (TcYRS) SOP. In kind it is functional. The note with it: 30 µM.
Assay [9] has as its target Chromo domain-containing protein 1 (Saccharomyces cerevisiae (strain ATCC 204508 / S288c) (Baker's yeast)) (UniProt P32657). Description: ScCHD-1 Enzyme Inhibition Assay. Also: in the data most compounds retested in dose-response had high values. In kind it is functional. The settings on record: 30 µM.

For some of these results: Measured potencies and affinities stand elsewhere.

Protein translocase subunit SecA (Escherichia coli (strain K12)), sequence (P10408 whole entry): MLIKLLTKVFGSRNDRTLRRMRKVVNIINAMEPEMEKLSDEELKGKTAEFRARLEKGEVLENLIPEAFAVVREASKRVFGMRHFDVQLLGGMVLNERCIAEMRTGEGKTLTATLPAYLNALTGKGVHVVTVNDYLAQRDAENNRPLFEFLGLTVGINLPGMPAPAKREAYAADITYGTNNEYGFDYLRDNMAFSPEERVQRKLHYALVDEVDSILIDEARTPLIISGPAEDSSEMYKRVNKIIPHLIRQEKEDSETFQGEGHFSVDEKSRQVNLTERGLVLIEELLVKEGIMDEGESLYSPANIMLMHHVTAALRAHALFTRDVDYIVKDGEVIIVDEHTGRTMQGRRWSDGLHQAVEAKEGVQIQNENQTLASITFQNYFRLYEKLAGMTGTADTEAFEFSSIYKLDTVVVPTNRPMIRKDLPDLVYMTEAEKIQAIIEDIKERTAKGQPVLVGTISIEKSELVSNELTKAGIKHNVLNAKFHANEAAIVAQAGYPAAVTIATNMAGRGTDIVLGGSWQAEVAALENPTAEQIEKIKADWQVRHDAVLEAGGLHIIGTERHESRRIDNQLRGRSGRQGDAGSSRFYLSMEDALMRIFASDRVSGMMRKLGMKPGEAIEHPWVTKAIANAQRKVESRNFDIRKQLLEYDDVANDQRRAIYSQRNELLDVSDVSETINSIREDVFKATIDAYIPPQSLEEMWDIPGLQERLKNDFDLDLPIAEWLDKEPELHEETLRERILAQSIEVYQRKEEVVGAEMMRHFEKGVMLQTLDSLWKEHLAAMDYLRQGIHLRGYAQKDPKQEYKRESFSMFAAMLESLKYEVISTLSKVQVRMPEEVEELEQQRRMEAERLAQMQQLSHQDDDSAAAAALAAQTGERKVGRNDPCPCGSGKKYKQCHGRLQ
Chromo domain-containing protein 1 (Saccharomyces cerevisiae (strain ATCC 204508 / S288c) (Baker's yeast)), sequence (P32657 whole entry, the tested form may be a part): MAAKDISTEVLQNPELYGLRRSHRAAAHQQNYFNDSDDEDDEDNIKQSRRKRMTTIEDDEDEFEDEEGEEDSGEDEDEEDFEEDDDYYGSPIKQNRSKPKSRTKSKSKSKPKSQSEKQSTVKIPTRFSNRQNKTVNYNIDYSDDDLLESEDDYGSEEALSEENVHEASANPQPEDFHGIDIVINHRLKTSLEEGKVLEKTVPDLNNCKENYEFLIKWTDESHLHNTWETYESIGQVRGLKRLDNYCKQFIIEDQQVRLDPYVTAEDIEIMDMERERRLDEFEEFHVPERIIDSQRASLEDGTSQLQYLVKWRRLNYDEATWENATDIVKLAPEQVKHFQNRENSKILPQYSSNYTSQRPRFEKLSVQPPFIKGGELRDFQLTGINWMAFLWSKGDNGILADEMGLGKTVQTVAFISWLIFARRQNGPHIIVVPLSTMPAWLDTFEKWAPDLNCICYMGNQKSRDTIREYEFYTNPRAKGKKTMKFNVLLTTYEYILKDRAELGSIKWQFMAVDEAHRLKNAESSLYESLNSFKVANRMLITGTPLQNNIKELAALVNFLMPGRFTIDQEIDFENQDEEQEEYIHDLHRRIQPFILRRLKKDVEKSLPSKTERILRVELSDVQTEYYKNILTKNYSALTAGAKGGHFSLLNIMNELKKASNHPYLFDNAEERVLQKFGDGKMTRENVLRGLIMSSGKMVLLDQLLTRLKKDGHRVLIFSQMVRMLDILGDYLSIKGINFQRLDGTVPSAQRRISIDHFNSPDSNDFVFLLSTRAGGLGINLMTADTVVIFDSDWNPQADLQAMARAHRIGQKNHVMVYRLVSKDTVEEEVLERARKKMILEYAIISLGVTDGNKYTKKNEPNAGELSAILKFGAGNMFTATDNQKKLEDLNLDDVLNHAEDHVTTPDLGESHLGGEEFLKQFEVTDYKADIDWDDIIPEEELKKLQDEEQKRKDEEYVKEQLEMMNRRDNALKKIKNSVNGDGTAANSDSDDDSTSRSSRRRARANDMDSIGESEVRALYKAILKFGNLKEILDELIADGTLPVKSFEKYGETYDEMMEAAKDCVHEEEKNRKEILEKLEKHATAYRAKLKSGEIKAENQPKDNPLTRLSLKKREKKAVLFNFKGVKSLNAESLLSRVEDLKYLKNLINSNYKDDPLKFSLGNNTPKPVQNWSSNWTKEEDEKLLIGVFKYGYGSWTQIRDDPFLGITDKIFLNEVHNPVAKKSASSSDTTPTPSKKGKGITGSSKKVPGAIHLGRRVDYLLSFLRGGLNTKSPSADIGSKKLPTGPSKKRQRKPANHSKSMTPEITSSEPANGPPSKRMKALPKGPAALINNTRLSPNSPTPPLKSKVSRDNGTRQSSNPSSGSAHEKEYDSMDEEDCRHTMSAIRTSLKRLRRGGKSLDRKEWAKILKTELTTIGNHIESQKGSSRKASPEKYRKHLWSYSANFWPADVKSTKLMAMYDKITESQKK
Sialic acid-binding Ig-like lectin 9 (Homo sapiens), sequence (Q9Y336 whole entry): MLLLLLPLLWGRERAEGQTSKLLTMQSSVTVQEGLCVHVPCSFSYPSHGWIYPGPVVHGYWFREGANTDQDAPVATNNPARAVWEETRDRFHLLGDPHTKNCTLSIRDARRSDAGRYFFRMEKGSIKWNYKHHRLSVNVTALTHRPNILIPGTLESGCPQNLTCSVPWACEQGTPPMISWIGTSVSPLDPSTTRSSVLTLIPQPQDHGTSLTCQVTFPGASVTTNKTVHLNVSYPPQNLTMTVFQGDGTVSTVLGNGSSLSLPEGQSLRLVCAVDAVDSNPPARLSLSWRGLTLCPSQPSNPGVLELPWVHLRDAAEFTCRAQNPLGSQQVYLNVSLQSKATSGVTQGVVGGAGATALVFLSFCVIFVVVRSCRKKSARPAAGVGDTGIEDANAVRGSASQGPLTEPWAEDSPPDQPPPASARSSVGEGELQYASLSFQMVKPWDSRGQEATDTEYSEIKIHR

For `COc1ccc(-c2nc(CN3CCN(CCO)CC3)co2)cc1`, the Percent Effect is -2.39% in [1]; 20.8% in assay [2]; -11.9% in assay [3]; -1.67% in [4]; 8.8% with Trypanosoma cruzi; 4.98% in assay [5]. Further, the Percent Effect in [6] was 15.2%; in the assay filed under Homo sapiens, 29%; in assay [7], 5.83%; in assay [8], 24.4%; in [9] it was -9.19%.

On to `Cn1cccc1CN1CCC2(CCCN(C(=O)c3cnccn3)C2)C1` (stereo not drawn), for which the Percent Effect was 0.875% in assay [1]; 7.79% in assay [2]; -0.756% in assay [3]; -13.7% in assay [4]; -10.8% with Trypanosoma cruzi; 11% in [5]. Also, the Percent Effect in assay [6] was 14.4%; in the assay filed under Homo sapiens it was 29.7%; in assay [7], -2.12%; in assay [8], -1.28%; in assay [9], -9.31%.

For `Cc1cn(CC(=O)NC2CCN(S(C)(=O)=O)CC2)c2ccccc12`, the Percent Effect in [1] is -4.19%; in [2] it was 0%; in [3], 0.231%; in assay [4], -6.08%; in the assay with Trypanosoma cruzi it was -2.44%; in [5] it was 1.74%. The Percent Effect in [6] was 3.18%; in the assay listed under Homo sapiens, 0.23%; in assay [7], 2.15%; in [8] it was 8.64%; in [9] it was -4.9%.

Regarding `CC(OCC(F)(F)F)C(=O)Nc1ccc(-n2cncn2)nc1` (stereo not drawn), the Percent Effect in [1] is -3%; in [2], 2.6%; in assay [3], 24.5%; in assay [4], -9.5%; with Trypanosoma cruzi it was -1.27%; in assay [5] it was 1.05%. The Percent Effect was 8.49% in assay [6]; 22.3% in the assay listed under Homo sapiens; 5.71% in assay [7]; 9.41% in assay [8]; -17.1% in assay [9].

On to `Cc1cnn(CCNCc2csc(-c3ccc4c(c3)OCO4)n2)c1`, for which the Percent Effect in assay [1] was -4.64%; in assay [2], -13.2%; in [3] it was -1.92%; in assay [4], -4.07%; with Trypanosoma cruzi, -5.83%; in assay [5] it was 2.68%. Besides, the Percent Effect in [6] came out at 11.2%; in the assay listed under Homo sapiens it was 24%; in assay [7] it was 1.47%; in assay [8] it was 4.88%; in [9] it was 18%.

Regarding `CCc1ccc(NS(=O)(=O)CC2=NC(=O)n3cccc3C2=O)cc1`, the Percent Effect was 1.25% in assay [1]; -17.3% in assay [2]; 11.5% in assay [3]; 5.52% in assay [4]; -0.786% in the assay with Trypanosoma cruzi; -7.57% in [5]. Besides, the Percent Effect in assay [6] is 6.1%; in the assay listed under Homo sapiens it was 0.554%; in assay [7], -8.47%; in [8] it was -12.8%; in [9], 3.49%.

For the molecule `Cc1ccc(-n2nnc(C(=O)Nc3cc(C)nn3C)c2C2CC2)cc1`, the Percent Effect was -8.29% in assay [1]; 5.41% in assay [2]; 1.63% in [3]; -1.73% in [4]; -3.99% with Trypanosoma cruzi; 1.66% in assay [5]. For the same molecule, the Percent Effect in assay [6] was found to be 8.98%; in the assay listed under Homo sapiens, 33.1%; in assay [7] it was 3.96%; in assay [8] it was 1.22%; in assay [9], 1%.

Turning to `CC(=O)NCC1CCN(CC2CCOc3ccccc3C2)CC1` (stereo not drawn), the Percent Effect is -1.44% in assay [1]; 15.3% in assay [2]; -4.21% in assay [3]; 14% in [4]; 1.85% with Trypanosoma cruzi; 9.27% in [5]. Further, the Percent Effect in assay [6] is 13.2%; in the assay listed under Homo sapiens it was -5.31%; in [7], 4.21%; in [8], 15.4%; in assay [9] it was -2.81%.
